Drawing on PubChem BioAssay (NCI), this text covers growth for 39 compounds.

SMILES strings stand for the structures. About 83,000 compounds went through this panel and 20% of them were active in at least one assay; those are over-represented in the sample as a whole.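 Treatment: one concentration, 48 hours, 96-well format. Scoring: percent growth, with anything below 10 considered active.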 The source made the active and inactive calls.

The subject of one assay is SK-OV-3 ovarian. As to the kind of experiment: NCI-60 one-dose screen, 48 h (100 = growth as untreated, 0 = no growth, -100 = all killed). The settings on record: 10 µM unless noted.
Regarding `COc1cccc(C(=O)Cn2cc(/C=C(\C#N)S(=O)(=O)c3ccccc3)c3ccccc32)c1`, the growth was 85% (inactive). The same measure, in the same setting: the value for `CCOC(=O)C1=C(C)N=c2s/c(=C\c3ccccc3O)c(=O)n2C1c1ccc(OC)c2ccccc12` (centres undefined) was 61.7% (inactive); that for `O=C(Cc1ccccc1)NC(c1ccc(Cl)cc1)c1c(O)ccc2ccccc12` (centres undefined) was 36.1% (inactive); that for `Cc1c(-c2noc(-c3ccc([N+](=O)[O-])cc3)n2)no[n+]1[O-]` was 111% (inactive). The same measure, in the same setting: the value for `O=C(c1ccccc1)N(CCc1ccc(Cl)cc1)C(=S)N(C(=O)c1ccccc1)c1ccccc1` was 120% (inactive).

For `CCN1C(=O)N(CC)C2C1NC(=S)N2/N=C/C=C/c1ccccc1OC` (centres undefined), the growth is 33.7% (inactive). The same measure, in the same setting: the value for `COC(=O)/C(=C\c1c(-c2ccccc2)[nH]c2ccccc12)S(C)(=O)=O` was 39.8% (inactive); that for `C#CCn1cc(C=C2C(=O)N(C)C(=O)N(C)C2=O)c2cc(Cl)ccc21` was 115% (inactive); that for `N#C/C(=C\c1c(-c2ccccc2)[nH]c2ccccc12)C(=O)c1ccccc1` was 57.4% (inactive). Take `O=C(NN1C(=O)CSC1c1ccc(Cl)cc1)c1[nH]c2ccc(F)cc2c1-c1ccccc1` (centres undefined): the growth was 87.2% (inactive).

As to `COc1ccc(C2=Nn3c(NN)nnc3SC2)cc1`, the growth is 105% (inactive). For the compound `COC(=O)/C(=C\c1c(C)[nH]c2ccccc12)S(=O)(=O)c1ccccc1`, the growth is 22.6% (inactive).

As to `COC(=O)C1(C)COP(=O)(Nc2ccc(OC)cc2)OC1` (centres undefined), the growth was 108% (inactive). Still for that read-out and setting: the value for `CCOc1ccc2nc(C)cc(Nc3ccc(Br)cc3)c2c1` was 101% (inactive).

Consider `COc1ccc(-c2cn3c(C(=O)Nc4ccccc4Cl)c(-c4ccccc4)c4c3n2CCCC4)cc1`, for which the growth was 86.4% (inactive).

In the next assay the test system is IGROV1 ovarian. Described as above. Conditions: 10 µM unless noted.
As to `CS(=O)(=O)Nc1ccc(C(=O)NC(C(=O)NO)c2ccc(-c3cccc(F)c3)cc2)cc1` (centres undefined), the growth was 39.6% (inactive). Consider `COc1cccc2c1C=C1CCCCC3=Cc4c(OC)cccc4OC13O2`, for which the growth was 57.5% (inactive). Turning to `COc1cccc(/C(C#N)=C/c2nc3c(N4CCOCC4)nc(Cl)nc3n2C)c1`, the growth is -29.8% (active). `NCCOc1ncccc1/C=C1\c2ccccc2-c2ccc(F)cc21`: the growth was 26.1% (inactive). Turning to `Cc1ccc2cccc(Oc3ccc(Nc4ncnc5onc(-c6ccccc6)c45)cc3)c2n1`, the growth is 77.2% (inactive). With `CCN1C(=O)N(c2ccccc2)C2Nn3c(s/c(=C4\C(=O)N(C(C)C)c5ccccc54)c3=O)=NC21` (centres undefined), the growth is 99.6% (inactive). As to `c1ccc2c(c1)oc1cc3sccc3nc12`, the growth is 95.8% (inactive). Same read-out and setting: the value for `O=C1/C(=C/c2cccc(O)c2)COc2ccc(O)cc21` was 78.1% (inactive).

In the case of `Cn1c(/C=C(\C#N)c2ccccc2)nc2c(N3CCOCC3)nc(Cl)nc21`, the growth is -61.7% (active). Still for that read-out and setting: the figure for `O=S(=O)(Nc1ncccn1)c1ccc(NC2Nc3nc4ccccc4nc3S2)cc1` (centres undefined) is 96.3% (inactive); for `COC(=O)C1(C)CCC[C@]2(C)[C@H]3C[C@H]4C(C(C)C)=C[C@]3(CC[C@@H]12)[C@H]1[C@@H]4[C@@H](OCC#CCN2CCOCC2)CC[C@@H]1OCC#CCN1CCOCC1` (some centres undefined) it is 70.6% (inactive). Still for that read-out and setting: the value for `O=c1c2cc(F)ccc2sc2c(Nc3ccncc3)nc3ccccc3c12` was 70.7% (inactive). On the same count and under the same terms, the value for `Cc1cc2c(c(C)c1Cl)C(=O)/C(=C/c1cccc([N+](=O)[O-])c1)O2` was 96.6% (inactive); that for `O=C1Nc2ccccc2/C1=C/c1cccs1` was 72% (inactive); that for `COc1ccc2occ(C3=C(c4c[nH]c5ccccc45)C(=O)NC3=O)c2c1` was 41.5% (inactive).

As to `O=C1/C(=C/c2ccc(O)cc2)COc2ccc(O)c(O)c21`, the growth is 8.79% (active). On the same count and under the same terms, the value for `CCCN1CCN(c2ccc3nc(-c4ccc5nc(-c6cc(OC)ccc6OC)[nH]c5c4)[nH]c3c2)CC1` was 103% (inactive). Regarding `O=Cc1cc2ccccc2nc1Nc1nccs1`, the growth was 42.6% (inactive). Still for that read-out and setting: the value for `O=c1c2cccc(F)c2sc2c(N3CCNCC3)nc3ccccc3c12` was 28.3% (inactive); that for `COc1cccc2c(=O)c3c(sc12)c(NCCCNCCO)nc1ccccc13` was 26.2% (inactive). Regarding `O=c1c(-c2nc3ccccc3[nH]2)cc2ccccc2n1Cc1cn(Cc2ccc(N3CCOCC3)cc2)nn1`, the growth is 40% (inactive).

On to `Nc1nc(-c2cnccn2)nn1-c1nc2ccccc2s1`, for which the growth is 100% (inactive). For `NCCNc1nc2ccccc2c2c(=O)c3cc(F)cc(Cl)c3sc12`, the growth is 71.9% (inactive).

Consider `CNCCNc1nc2ccccc2c2c(=O)c3cccc(OC)c3sc12`, for which the growth was 29.7% (inactive).
